Among all 4,300 compounds or so, about 4,000 (93%) were called active.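 How the source made its calls: active means inhibition above its plate's cutoff, the mean test-well inhibition plus 3 SD (cut at about 4.8% in these data); inactive means the rest.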 The set was probably picked from earlier hits. These entries were drawn from the full list.
assay: DNA CAG/GTC dye complex inhibitors – biochemical, fluorescence, TO-PRO-1 dye, d(CAG) DNA oligo, counter-screen for rCAG RNA repeat binder project (AID 652068); conditions: d(CAG) DNA oligo TO-PRO-1 dye displacement, at 3 µM, hits give high values;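 further: 0% = DNA dye mix with DMSO and 100% = 100 µM mitoxantrone; hits displace the dye from DNA and so lower well fluorescence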

SMILES	inhibition
O=C1NC(=O)N(c2ccccc2)C(=O)/C1=C/c1ccc([N+](=O)[O-])s1	25.7% (active)
COc1cccc(N2C(=O)NC(=O)/C(=C\c3ccc([N+](=O)[O-])s3)C2=O)c1	19.4% (active)
COc1ccc(N2C(=O)/C(=C/c3ccco3)C(=O)NC2=S)cc1	61.4% (active)
CC/C(=N\NC(=O)c1ccccc1O)c1c(O)n(Cc2ccccc2)c(=O)[nH]c1=O	36.7% (active)
O=C1NC(=O)N(Cc2ccco2)C(=O)/C1=C\c1ccc(-c2ccc(F)cc2)o1	13.1% (active)
COc1ccc2c(c1)[C@@]13CCCCC1[C@@H](C2)NCC3 (some centres not stated)	-5.51% (inactive)
O=C1CC(=O)N(Cc2ccccc2)C(=O)N1CCCCCCN1C(=O)CC(=O)N(Cc2ccccc2)C1=O	22.6% (active)
